# Shown are actives, neighbours in structure and some others; about 12% of the full set was active somewhere.
# L3MBTL1 block – inhibitors of human L3MBTL1. Potency, µM (titrated, usually from 57.1 µM), inactives show at the top dose activity, negative = inhibition, actives largely listed as inhibitors. 230,000 compounds, 0.66% hits. Q9Y468. AlphaScreen L3MBTL1–H3K9me1 peptide binding. AID 485360; note: % is set by controls: 0 for no effect and ±100 for the full control effect; nearly all actives have a fitted effect of over 60% in size
# Target sequence (Q9Y468 whole entry, looked up): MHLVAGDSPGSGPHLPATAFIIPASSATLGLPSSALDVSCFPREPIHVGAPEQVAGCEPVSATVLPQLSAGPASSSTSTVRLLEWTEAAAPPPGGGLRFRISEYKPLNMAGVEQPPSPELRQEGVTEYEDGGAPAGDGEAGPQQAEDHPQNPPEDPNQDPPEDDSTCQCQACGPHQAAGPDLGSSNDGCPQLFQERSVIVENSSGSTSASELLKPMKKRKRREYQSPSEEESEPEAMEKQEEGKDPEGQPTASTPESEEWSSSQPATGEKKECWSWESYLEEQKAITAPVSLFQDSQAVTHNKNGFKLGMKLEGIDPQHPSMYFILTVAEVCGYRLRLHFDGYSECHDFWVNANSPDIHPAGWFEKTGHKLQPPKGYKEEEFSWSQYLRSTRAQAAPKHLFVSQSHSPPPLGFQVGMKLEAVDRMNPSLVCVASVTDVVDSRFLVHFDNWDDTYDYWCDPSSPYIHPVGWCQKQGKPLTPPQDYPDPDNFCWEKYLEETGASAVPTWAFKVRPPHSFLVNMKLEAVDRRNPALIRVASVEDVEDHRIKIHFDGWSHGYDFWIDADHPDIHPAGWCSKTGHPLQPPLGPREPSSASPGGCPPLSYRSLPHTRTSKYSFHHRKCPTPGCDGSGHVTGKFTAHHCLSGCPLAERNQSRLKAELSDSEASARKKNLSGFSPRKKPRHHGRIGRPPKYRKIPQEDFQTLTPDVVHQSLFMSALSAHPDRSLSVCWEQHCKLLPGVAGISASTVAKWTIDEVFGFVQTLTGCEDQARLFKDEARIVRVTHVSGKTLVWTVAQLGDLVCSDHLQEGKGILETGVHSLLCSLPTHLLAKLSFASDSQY
#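 Read-out is AlphaScreen signal from streptavidin donor and nickel chelate acceptor beads (10 ug/mL final each) bridging L3MBTL1 (50 nM) and biotinylated K9-monomethylated H3(1-15) peptide (75 nM), after 30 min compound exposure at room temperature.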
# HP1b chromo inh – blocks HP1-beta chromodomain binding to methylated histone tails; P83916; AlphaScreen HP1-beta / biotin-H3K9me3 peptide binding; Potency, µM (titrated, usually from 114 µM), without a hit: at the highest dose activity change, negative = inhibition, hits mostly inhibitors; 390,000 compounds, 0.56% hits; AID 540317; note: nearly all actives have a fitted effect of over 70% in size
#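 Compound inhibition of the preformed complex between 50 nM HP1-beta and 50 nM biotinylated H3K9me3 peptide was read by AlphaScreen. Buffer was PBS pH 7.4 with 0.01% Tween-20. Incubations ran 30 min at room temperature, with 10 ug/mL donor/acceptor beads.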
# G9a inh – blocks human histone lysine methyltransferase G9a; Q96KQ7; G9a H3K9 monomethylation, AlphaScreen, 2 h; Potency, µM (top dose mostly 102 µM), inactives show at the top dose activity, negative = inhibition, most hits filed as inhibitors; 350,000 compounds, 8.8% hits; AID 504332; note: % is set by controls: 0 for no effect and ±100 for the full control effect; nearly all actives have a fitted effect of over 75% in size
#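 AlphaScreen detection with an anti-monomethyl H3K9 antibody quantified product after a 2 h room-temperature reaction containing 500 nM biotinylated H3K9 peptide, 20 µM SAM and 20 nM enzyme, which had been preincubated 15 min with compound.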
# JMJD2A Tudor inh – inhibitors of human JMJD2A Tudor domain; O75164; Potency, µM (titrated, usually from 114 µM), for inactives: at the highest dose activity change, negative = inhibition, hits mostly inhibitors; AID 504339; AlphaScreen JMJD2A-Tudor / H3K4me3 peptide binding; 390,000 compounds, 4.4% hits; note: % is set by controls: 0 for no effect and ±100 for the full control effect; nearly all actives have a fitted effect of over 50% in size
# Sfp PPTase inh – Sfp phosphopantetheinyl transferase inhibition | 310,000 compounds, 3.5% hits | Biochemical Sfp PPTase activity, qHTS | Q9F4F7 | AID 1490 | Potency, µM, for inactives: largest response in the series, negative = inhibition, most hits filed as inhibitors;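 note: the enzyme is Sfp with the accession as filed and its product quenches rhodamine fluorescence; 0% = enzyme reaction without inhibitor and -100% = no enzyme wells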
#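 Reaction rates are the 30-min fluorescence difference (ex 525, em 598 nm) in wells containing 15 nM Sfp, 5 uM rhodamine-CoA and 12.5 uM BHQ-2-YbbR at pH 7.6 with 10 mM MgCl2.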
# BAZ2B inh – blocks human BAZ2B. Q9UIF8. AlphaScreen BAZ2B-H3K14Ac peptide displacement. Potency, µM (series often up to 114 µM), without a hit: top-dose activity change, negative = inhibition, actives largely listed as inhibitors. 360,000 compounds, 4.4% hits; note: % is set by controls: 0 for no effect and ±100 for the full control effect; nearly all actives have a fitted effect of over 60% in size
#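 In this displacement format the biotinylated H3(5-23) peptide acetylated at Lys14 serves as ligand at 50 nM, with BAZ2B at 50 nM in PBS pH 7.4 containing 0.01% Tween-20. Donor and acceptor beads are 10 ug/mL final.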
# Active calls of the source: *; ? = inconclusive; . = not tested or not shown; ! = not confirmed by another sample; [ ] = another dose, or the depositor's remark. Calls come from the whole dose curve; as a rule, active = well fitted curve in the direction sought with a large enough effect; inconclusive = small, poorly fitted or top-dose-only effect, or another doubt; inactive = no such curve, though single readings can be large; an effect the other way counts as inactive or inconclusive. Potency is the fitted concentration of half-maximal effect.
SMILES,L3MBTL1 block,HP1b chromo inh,G9a inh,JMJD2A Tudor inh,Sfp PPTase inh,BAZ2B inh
COc1cccc2cc(C(=O)NCCc3c(C)[nH]c4ccc(F)cc34)c(=O)oc12,.,34.5%,-1.2%[59 µM],4.1%,.,-19.2%
CCN(CC)S(=O)(=O)c1ccc(C(=O)/C=C/c2ccc(-c3ccc([N+](=O)[O-])cc3)o2)cc1,.,26.7%,?,-5.6%,79.4µM*,-25.6%
CCN1C(=NCCN2CCOCC2)N[C@@H](c2ccccc2)C(C(=O)OC)=C1C,-0.8%,-16.9%,50.1µM*!,?,-4.0%,?
O=C1C2=C(Nc3ccccc3SC2c2ccc(Cl)c(Cl)c2)c2ccccc21 (stereo not drawn),.,?,12.6µM*,8.91µM*,.,.
COc1ccc(C2CC(c3ccc4ccccc4c3)=NN2C(=O)COC(=O)C2CCC(=O)N2)cc1 (stereo not drawn),-12.0%,-1.4%,?,?,-22.7%,35.5µM*
CN(C)CCNC(=O)c1ccc2c(=O)n(Cc3ccc(Cl)cc3)c(=S)[nH]c2c1,.,-10.3%,?,-30.3%,?,?
COc1cc([N+](=O)[O-])cc(/C=C2/SC(=S)N(Cc3ccccc3)C2=O)c1O,.,?,10µM*,17.8µM*,39.8µM*,14.1µM*
O=C(Nc1cccc(-c2cn3c(n2)SCC3)c1)c1ccc2c(c1)OCO2,-10.6%,-30.7%,44.7µM*,?,14.7%,?
CO/N=C(\C(=O)N[C@@H]1C(=O)N2C(C(=O)O)=C(COC(C)=O)CS[C@H]12)c1csc(N)n1,.,.,11.2µM*,.,?,.
Cc1ccc(CCNC(=O)CN2C(=O)COc3ccc(S(=O)(=O)N4CCCCCC4)cc32)cc1,.,38.3%,-9.4%[59 µM],-14.7%,.,-17.1%
COc1cccc(C2/C(=C(/O)c3ccc4c(c3)CC(C)O4)C(=O)C(=O)N2c2nnc(C)s2)c1 (stereo not drawn),.,7.8%,39.8µM*,-34.4%,2.6%,-24.9%
CC1=CC(c2ccc(Cl)cc2)n2nc(NS(=O)(=O)c3ccc(C)cc3)nc2N1 (stereo not drawn),.,28.0%,31.6µM*,-23.9%,-4.0%,-10.5%
COc1ccc(N2CCN(C(=O)c3ccc4c(c3)NC(=O)C(CSCc3ccc(C)cc3)N4)CC2)cc1 (stereo not drawn),.,.,7.94µM*,.,39.8µM*,?
Cc1cc(NC(=S)Nc2cccc3ccccc23)n[nH]1,-16.7%,-14.0%,1.12µM*,-23.0%,-7.0%,-24.7%
CCOCc1nnc(NC(=O)c2cc(Cl)ccc2OC)s1,.,25.6%,6.31µM*,-7.8%,35.5µM*,10.8%
O=C1C=C[C@@H](O)[C@H]2[C@@H]3C(=O)N(Cc4ccccc4)C(=O)[C@@H]3CC[C@H]12,.,.,.,.,-7.7%,.
O=C(CSc1oc(-c2ccco2)nc1S(=O)(=O)c1ccccc1)NCC1CCCO1 (stereo not drawn),?,22.8%,?,-9.9%,-10.3%,11.2%
CCc1ccc(Nc2nnc(SCC(=O)NC(=O)CN3CCCC3=O)s2)cc1,-8.0%,-5.7%,6.31µM*,?,.,?
O=C1C(=O)N(C2CCN(S(=O)(=O)c3ccccc3)CC2)CCN1Cc1ccccc1,.,18.7%,-3.4%[59 µM],2.3%,.,1.3%
CCCCN(C(=O)c1ccc2c(c1)OCCO2)c1c(N)n(CC(C)C)c(=O)[nH]c1=O,-6.5%,38.5%,44.7µM*,0.0%,.,-4.1%
O=[N+]([O-])c1ccc(-c2ccc(/C=N/O)o2)cc1,-10.3%,5.0%,?,-23.1%,-0.3%,-32.0%
O=C(NCCCN1CCOCC1)c1ccc2c(=O)n(Cc3ccc(Cl)cc3)c(=S)[nH]c2c1,.,54.0%,7.08µM*,-23.0%,-11.1%,-34.7%
CCOc1ccccc1-n1nnc(-c2nc(-c3ccccc3)no2)c1N,.,34.0%,-0.5%[59 µM],-7.0%,.,-8.1%
CCN1CCN(c2c(S(=O)(=O)c3ccc(C)c(C)c3)cnc3cc(OC)c(OC)cc23)CC1,.,15.3%,-7.0%[59 µM],-26.9%,.,?
CC(O)CNc1nc2sc3c(c2c(=O)n1CCc1ccccc1)CCCCC3 (stereo not drawn),-14.7%,?,50.1µM*,?,-23.3%,?
SMILES,L3MBTL1 block,HP1b chromo inh,G9a inh,JMJD2A Tudor inh,Sfp PPTase inh,BAZ2B inh
COc1ccc(CC(=O)NCc2n[nH]c(=S)n2-c2ccccc2OC)cc1,.,52.4%,35.5µM*,14.1µM*,11.0%,.
Cc1ccc(N[S+](=O)([O-])c2cc3c(cc2CCc2ccccc2)NC(=O)CO3)cc1C,.,.,.,-7.1%,.,.
CCN(CC)c1ccc(Nc2cc3n(c(=O)n2)CCc2cc(OC)c(OC)cc2-3)cc1,.,?,20µM*,44.7µM*,-20.9%,22.4µM*
Cc1nc(N2CCN(Cc3ccccc3)CC2)nc2c1C(=O)CC(c1ccco1)C2 (stereo not drawn),.,-9.6%,?,?,?,?
O=C1CC(N2CCN(S(=O)(=O)c3ccccc3F)CC2)C(=O)N1c1ccccc1F (stereo not drawn),.,?,.,15.8µM*,.,.
C=CCn1c(SCC(=O)Nc2sccc2C(N)=O)nc2ccccc2c1=O,.,6.5%,?,-16.5%,-1.0%,-16.6%
COc1ccc(-c2csc(N3CCN(C(=O)c4ccccc4)CC3)n2)cc1,-10.8%,-18.1%,28.2µM*,?,-22.2%,?
Cc1cc(OCCN2CCCCCC2)ccc1[N+](=O)[O-],5.1%,?,25.1µM*,?,12.4%,56.2µM*
COc1ccc(-c2ccc(=O)n(CC(=O)NCCc3ccccc3)n2)cc1,.,8.5%,?,2.2%,.,-0.3%
CCn1c(CNC(=O)Cc2ccc(OC)cc2)n[nH]c1=S,.,47.6%,?,?,10.1%,-22.4%
Cc1ccc(S(=O)(=O)NC(Cc2ccccc2)C(=O)O)cc1 (stereo not drawn),3.0%,36.9%,-31.2%,5.2%[57.1 µM],9.1%,-5.4%
Cc1nnc(NC(=O)c2ccc(S(=O)(=O)N3CC(C)OC(C)C3)cc2)o1 (stereo not drawn),.,33.7%,8.5%,2.82µM*,?,25.1µM*
Cc1ccc(C(=O)Nc2nnc(SCc3cc(=O)c4c(C)ccc(C)c4[nH]3)s2)cc1,.,16.6%[57 µM],-21.3%[59 µM],-31.5%,.,-10.3%
CN(Cc1cccs1)CC(O)COCc1ccco1 (stereo not drawn),-4.5%,9.2%,44.7µM*,-9.0%,7.0%,-14.9%
CCCCCCCCCCCCCC[n+]1ccc(C)cc1,.,.,?,.,56.2µM*,.
